Screening data as filed in PubChem.
Hits are enriched below; roughly 11% of the tested compounds scored in any of these assays.
HPGD block: qHTS Assay for Inhibitors of HPGD (15-Hydroxyprostaglandin Dehydrogenase); AID 894, 2007; 15-hydroxyprostaglandin dehydrogenase [NAD(+)] (Homo sapiens), P15428; purified HPGD, NADH fluorescence kinetic, PGE2 substrate; actives 4.3% (n = 150,000); Potency, µM, for inactives: at the top dose activity change, negative = inhibition, hits mostly inhibitors; note: potency is the fitted concentration of half-maximal effect
Target sequence (P15428 whole entry, looked up): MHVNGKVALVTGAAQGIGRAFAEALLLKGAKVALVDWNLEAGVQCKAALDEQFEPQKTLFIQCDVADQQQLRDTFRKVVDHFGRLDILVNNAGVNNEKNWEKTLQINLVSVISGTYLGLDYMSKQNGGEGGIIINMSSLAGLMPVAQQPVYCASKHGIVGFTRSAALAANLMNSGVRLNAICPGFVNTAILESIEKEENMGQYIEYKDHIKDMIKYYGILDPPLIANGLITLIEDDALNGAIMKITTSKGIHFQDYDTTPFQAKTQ
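20 nM HPGD preincubated 15 min at room temperature with compound in 50 mM Tris-HCl pH 8, 0.01% Tween 20. Started with 1 mM NAD+ and 30 uM prostaglandin E2; NADH fluorescence (360/450 nm) read 5 times over 30-s intervals, last minus first.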
ALDH1A1 block: qHTS Assay for Inhibitors of Aldehyde Dehydrogenase 1 (ALDH1A1) | AID 1030, 2008 | actives 7.3% (n = 220,000) | Purified ALDH1A1, NADH fluorescence, propionaldehyde substrate | Potency, µM (series often up to 75.3 µM), for inactives: at the top dose activity, negative = inhibition, actives largely listed as inhibitors;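 note: potency is the fitted concentration of half-maximal effect; plate controls were no enzyme wells and a reference inhibitor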
PNC inhibitor: High Content Assay for Compounds that inhibit the Assembly of the Perinucleolar Compartment; AID 2417, 2010; PC3M PTB-GFP, PNC prevalence imaging, 16 h; hits give low values; activity change (PNC), negative = inhibition, % at 10 µM; actives 3.1% (n = 140,000);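 active = readout at or below -70, meaning at least 70% loss of cells showing the perinucleolar compartment, a nuclear body marking cancer cells; inconclusive = readout between -30 and a set limit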;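 note: plate controls were DMSO wells for no effect and camptothecin positive control wells for full effect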
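Compounds are pinned in duplicate onto adhered PC3M cells stably expressing GFP-tagged PTB and incubated 16 h at 37 C. Cells are then fixed, nuclei stained with Hoechst, and PNC-positive cells counted.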
* = called active by the depositor; ? = inconclusive; . = not tested or not shown; [ ] = another dose, or the depositor's remark. Unless noted, calls come from the whole dose curve; as a rule, active = well fitted inhibition curve with a large enough effect (not every such curve was filed as active); inconclusive = small, poorly fitted or top-dose-only effect, or another doubt; inactive = no such curve, though single readings can be large or run the other way. Unless noted, % is set by controls: 0 for no effect and ±100 for the full control effect.

SMILES	HPGD block	ALDH1A1 block	PNC inhibitor
CCc1ccc[n+](-c2[nH]c(=O)sc2/C=N/NC([S-])=Nc2ccccc2)c1	.	14.1µM*	-25.0
CCc1c(C)[nH]n(-c2nc(-c3cccc([N+](=O)[O-])c3)cs2)c1=O	-16.7%	14.1µM*	-14.8
COc1ccc(CNC(=O)CCCc2ccccc2)cc1	-25.5%	1.12µM*	35.6
COc1ccc(/C=C(\C#N)C(=O)OCC(=O)Nc2c(C)cccc2C(C)C)cc1	?	0.2%	23.0
Cc1nc(N2N=C3/C(=C/c4ccc(F)cc4)CCCC3C2c2ccc(F)cc2)sc1C(=O)N(C)C (configuration not stated)	?	?	-29.2
CN=C(Nc1cc(Cl)ccc1Cl)SC1CC(=O)N(c2ccc(C(=O)OC)cc2)C1=O (configuration not stated)	-10.3%	0.0%	-21.2
COc1ccc(-c2nnc(SCC(=O)c3ccc(C)o3)o2)cc1	?	-2.7%	-118.9*
CC1(C)CC(=O)C2=C(C1)OC1=C(C(=O)CC(C)(C)C1)C2(C)C	-3.0%	11.3%	9.3
S=c1[nH]nc(Cc2cccc3ccccc23)n1-c1ccccc1	14.1µM*	?	41.4
O=c1oc(-c2ccccc2Cl)nc2ccsc12	-18.4%	-11.6%	?
O=C(N1CCN(c2ccc(F)cc2)CC1)C1(c2cccs2)CCOCC1	-6.6%	4.3%	2.2
C=CCOc1ccnc(-c2ccccc2)n1	.	9.1%	.
COc1ccc(N2CCN(Cc3cc(=O)oc4cc(-c5ccccc5)c(O)cc34)CC2)cc1	-22.1%	-13.1%	8.5
COCC(=O)N1CCC2(CC1)CN(C(=O)Nc1ccc(OC)cc1)C2	-7.4%	0.3%	.
CCCc1nc2oc3c(NCCN(C)C)ncnc3c2c2c1CCCC2	-16.4%	?	11.3
C/C(CC(=O)Nc1cccc2c1CCCC2)=N\NC(=O)COc1ccccc1	-14.6%	9.46µM*	8.3
COc1ccc(Br)cc1/C(C)=N/NC1=NCCN1	-7.5%	2.6%	-17.0
CCOC(=O)c1cnc(SC2CCc3ccccc3C2=O)nc1N (configuration not stated)	28.2µM*	31.6µM*	-23.5
COC(=O)NC(CC(C)=O)c1ccc(F)cc1 (configuration not stated)	.	11.9%[13.5 µM]	.
CCNc1nc(NCC)n2c(SC(C(=O)Nc3cc(C)ccc3OC)c3ccccc3)nnc2n1 (configuration not stated)	-4.6%	-2.2%	24.3
CC(C)(C)c1ccc(O)c(CN(Cc2cc(C(C)(C)C)ccc2O)C2CCCCC2)c1	-12.4%	7.9%[13.5 µM]	.
CN(Cc1cc2ccccc2[nH]c1=O)S(=O)(=O)c1ccccc1	0.7%	?	7.7
O=C(O)C(Cc1cccs1)C(=O)O	-5.9%	-10.2%[13.5 µM]	.
O=C(NCc1ccco1)/C(=C\c1cccnc1)NC(=O)c1ccccc1F	-11.1%	0.7%	29.1
COc1ccc(O[C@H]2C=C[C@@H](c3ccccc3)O[C@@H]2CO/N=C(\C)CCN2CCCCc3nc(C)c(C)cc32)cc1	-21.1%	-5.2%[13.5 µM]	-22.6
SMILES	HPGD block	ALDH1A1 block	PNC inhibitor
c1ccc(CCNc2nc(-c3ccccn3)cs2)cc1	.	31.6µM*	.
CCCCCCCCCCCCCCC[C@@H](O)[C@@H](N)CO	-7.1%	2.4%	.
COc1ccc(N2CCCn3c2nc2c3c(=O)n(Cc3ccc(F)cc3)c(=O)n2C)c(OC)c1	-16.7%	?	-8.5
COC(=O)[C@@H]1C=C[C@H](C)[C@H](CCOc2ccccc2)O1	-6.2%	-1.5%	.
O=C(Cc1cnn(-c2ccccc2)c1)c1ccc(O)c(O)c1O	28.2µM*	3.16µM*	59.5
CC1(C)CC(NC(=O)C2CCCCC2C(=O)O)CC(C)(C)N1 (configuration not stated)	-2.7%	5.8%	-98.7*
CCC(Sc1ccc(C(=O)O)cc1)C(=O)O (configuration not stated)	-6.8%	-3.2%	-7.2
Cc1cccc(C)c1NC(=S)N(Cc1ccccc1)Cc1cccs1	.	-2.9%	.
O=C(NO)c1ccccc1	-9.4%	-15.7%	.
CC(C)CC(C)c1cc(N)nc2nc3ccccc3n12 (configuration not stated)	.	-2.9%	.
C/C(O)=C1\C(=O)[C@@H]2[C@H]3c4c[nH]c5cccc(c45)C[C@H]3C(C)(C)N2C1=O	.	-3.6%	.
Oc1c(Cl)cc(Cl)cc1/C=N/c1nccs1	-22.9%	14.1µM*	1.8
COC(=O)C1=C(C)N(Cc2ccco2)C(=O)N[C@H]1c1ccc(Br)cc1	-9.8%	6.2%	?
CC(C)c1ccc(NC(=O)C(c2ccccc2)N(Cc2ccco2)C(=O)CC2NC(=O)NC2=O)cc1 (configuration not stated)	.	7.94µM*	.
CCOc1cc(CNc2ccc(N3CCCC3)cc2)cc(Cl)c1OC	-13.0%	31.6µM*	-113.4*
CCOC(=O)CC1C(=O)NCCN1c1nc2ccc(C)cn2c(=O)c1/C=C1\SC(=S)N(C(C)CC)C1=O (configuration not stated)	.	1.41µM*	.
CCn1cc(C(=O)Nc2ccc(C)c([N+](=O)[O-])c2)cn1	-16.3%	?	-86.6*
O=C(/C=C/c1ccc(F)cc1)N1CCN(S(=O)(=O)/C=C/c2ccccc2)CC1	.	1.7%	.
O=[N+]([O-])c1ccc2nnn(O)c2c1	-16.1%	-0.5%	44.8
CCN(C(=O)c1ccc2c(Cl)c3c(nc2c1)CCC3)c1ccc(C)c(C)c1	?	14.1µM*	62.5
COC(=O)c1ccc(NC(=S)N2CCN(Cc3ccccc3Cl)CC2)cc1	.	-8.4%	.
Cc1cccc(NC(=O)/C(=C/c2cccc([N+](=O)[O-])c2)NC(=O)c2cccs2)c1	-6.1%	10.9%	3.6
O=C(c1cccs1)N1CCN(Cc2ccccc2)CC1	0.6%	5.9%	-109.0*
CCOC(N)=O	-4.2%	-8.4%	.
COCC(=O)N1CCC2(CCCN(C(=O)Nc3cccc(F)c3)C2)CC1	-2.0%	6.5%	.
SMILES	HPGD block	ALDH1A1 block	PNC inhibitor
Cc1cccc(Nc2nc(-c3ccncc3)cs2)c1	.	4.1%	.
COc1ccc(NC(=O)N2CC[C@@]3(CCCN(C(=O)c4ccncc4)C3)C2)cc1	-9.2%	-4.8%	.
Cc1ccc(C(=O)ON=C2CCN(c3ccc([N+](=O)[O-])cc3)CC2)cc1	-6.8%	?	-4.0
C#C[C@@]1(O)CC[C@@H]2[C@@H]3CCC4=C(CCC(=O)C4)[C@H]3CC[C@]21C	-3.2%	-14.7%[20.9 µM]	.
CCN(CC)c1ccc(/C=C/C(=O)C2C(=O)C=C(C)OC2=O)cc1 (configuration not stated)	.	17.8µM*	.
COc1ccc(C(=O)n2cc(C(=O)c3cc(C)ccc3O)cn2)cc1	-11.7%	0.398µM*	?
CCSC1=C(C#N)C(c2ccccc2Cl)CC(=O)N1 (configuration not stated)	-8.4%	?	-10.3
CCOC(=O)CC1C(=O)NCCN1S(=O)(=O)c1ccccc1Cl (configuration not stated)	-10.7%	9.5%	85.4
O=C(Nc1ccn(-c2ccccc2)n1)c1ccccc1Br	-29.7%	?	-19.3
CCCCc1nc2c(c3c1C[C@H](C)OC3)CN(C(=O)Cc1cccs1)CC2	-7.5%	2.9%[13.5 µM]	.
CCOC(=O)c1sc(N(Cc2ccccc2)C(=O)CSc2nnc(C3CC3)n2N)nc1C	20µM*	-9.2%	-7.9
O=C(NCc1ccco1)c1ccc(-c2ccc(Cl)cc2)o1	.	-11.3%	.
